# Laboratory results as given in publication PMC7862700, “An all-to-all approach to the identification of sequence-specific readers for epigenetic DNA modifications on cytosine”.
# Legend:
# Assay in all cases: DAPPL (digital affinity profiling via proximity ligation, sequencing); 10 mM Tris-HCl pH 7.5, 50 mM NaCl, 1 mM DTT, 4% glycerol, room temperature, 30 min; GST-TFs on glutathione beads, 16-mer random dsDNA library, 0.1% formaldehyde crosslink after washing; high values mean tight binding
# FLI1 = biological target: T1, FLI1 (Homo sapiens, UniProt Q01543 1-452); details: protein: recombinant; tags: N-terminal GST; dsDNA, one strand shown
# T1 sequence: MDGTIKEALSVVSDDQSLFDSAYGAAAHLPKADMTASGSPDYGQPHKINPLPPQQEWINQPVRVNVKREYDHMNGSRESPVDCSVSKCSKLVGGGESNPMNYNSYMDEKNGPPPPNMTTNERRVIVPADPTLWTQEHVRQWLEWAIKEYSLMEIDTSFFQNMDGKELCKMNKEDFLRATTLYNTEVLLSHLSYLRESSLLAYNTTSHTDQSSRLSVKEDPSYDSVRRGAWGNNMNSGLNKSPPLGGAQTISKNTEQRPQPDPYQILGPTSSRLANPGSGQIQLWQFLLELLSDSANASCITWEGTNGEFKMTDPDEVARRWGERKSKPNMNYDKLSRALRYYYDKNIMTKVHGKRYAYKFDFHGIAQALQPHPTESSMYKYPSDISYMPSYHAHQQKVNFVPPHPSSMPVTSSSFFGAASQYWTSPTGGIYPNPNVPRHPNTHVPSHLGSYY
# Method in brief: (§1)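 Pools of DNA-barcoded human transcription factors, expressed in yeast as GST fusions on glutathione beads and combined with a tag-only sample, were incubated with 200 nmole of a 16-mer random double-stranded DNA library. Incubation took 30 min at room temperature in Tris/NaCl/DTT/glycerol buffer and was followed by washing, 0.1% formaldehyde crosslinking, proximity ligation (BsaI/T4 ligase, 1 h, 37 °C), PCR amplification and sequencing on an Illumina NextSeq500. Binding signal is the ratio of a hexamer's read frequency for a factor to its frequency for the tag-only sample.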
# ELK1 = biological target: T2, ELK1 (Homo sapiens, UniProt P19419 1-428); details: protein: recombinant; tags: N-terminal GST; dsDNA, one strand shown
# T2 sequence: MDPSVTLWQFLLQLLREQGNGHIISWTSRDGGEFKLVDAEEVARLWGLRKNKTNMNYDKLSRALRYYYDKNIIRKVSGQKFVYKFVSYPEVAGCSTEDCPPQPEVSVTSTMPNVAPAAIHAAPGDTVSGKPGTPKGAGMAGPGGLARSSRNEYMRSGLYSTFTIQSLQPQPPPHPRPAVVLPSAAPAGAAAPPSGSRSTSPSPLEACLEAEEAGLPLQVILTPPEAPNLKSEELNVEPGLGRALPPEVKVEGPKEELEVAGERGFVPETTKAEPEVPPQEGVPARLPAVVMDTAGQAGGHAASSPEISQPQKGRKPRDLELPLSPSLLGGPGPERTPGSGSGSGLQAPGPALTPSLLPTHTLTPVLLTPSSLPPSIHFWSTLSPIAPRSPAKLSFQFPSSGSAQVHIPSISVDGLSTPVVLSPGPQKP
# Method in brief: as §1
# GABPA = biological target: T3, GABPA (Homo sapiens, UniProt Q06546 1-454); details: protein: recombinant; tags: N-terminal GST; dsDNA, one strand shown
# T3 sequence: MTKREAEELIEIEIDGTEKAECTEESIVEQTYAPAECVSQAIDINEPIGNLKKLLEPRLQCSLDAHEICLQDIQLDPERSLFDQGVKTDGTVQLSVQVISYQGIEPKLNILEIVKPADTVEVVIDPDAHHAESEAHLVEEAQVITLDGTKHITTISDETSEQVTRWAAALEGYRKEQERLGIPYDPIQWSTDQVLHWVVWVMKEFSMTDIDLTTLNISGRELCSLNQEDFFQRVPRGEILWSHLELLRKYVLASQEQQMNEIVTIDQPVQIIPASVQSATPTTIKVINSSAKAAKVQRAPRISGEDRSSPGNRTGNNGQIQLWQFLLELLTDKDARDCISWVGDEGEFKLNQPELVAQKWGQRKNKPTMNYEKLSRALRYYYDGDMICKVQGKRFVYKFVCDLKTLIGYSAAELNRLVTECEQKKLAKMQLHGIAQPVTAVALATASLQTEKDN
# Method in brief: as §1
# ERG = biological target: T4, ERG (Homo sapiens, UniProt P11308 1-479); details: protein: recombinant; tags: N-terminal GST; dsDNA, one strand shown
# T4 sequence: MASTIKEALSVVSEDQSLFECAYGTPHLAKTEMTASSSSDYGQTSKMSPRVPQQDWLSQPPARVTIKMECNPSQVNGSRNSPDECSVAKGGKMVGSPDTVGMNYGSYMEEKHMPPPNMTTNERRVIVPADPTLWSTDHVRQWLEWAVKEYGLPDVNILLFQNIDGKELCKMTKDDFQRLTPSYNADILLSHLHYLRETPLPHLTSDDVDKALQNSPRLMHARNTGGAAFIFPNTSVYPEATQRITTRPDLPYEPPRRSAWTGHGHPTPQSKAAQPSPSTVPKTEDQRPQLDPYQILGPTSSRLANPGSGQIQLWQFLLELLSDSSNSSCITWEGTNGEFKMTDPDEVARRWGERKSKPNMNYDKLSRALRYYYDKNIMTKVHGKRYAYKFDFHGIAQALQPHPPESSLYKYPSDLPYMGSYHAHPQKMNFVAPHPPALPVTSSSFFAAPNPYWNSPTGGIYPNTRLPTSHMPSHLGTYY
# Method in brief: as §1
# ELF1 = ELF1 (Homo sapiens, UniProt P32519 1-619); details: protein: recombinant; tags: N-terminal GST; dsDNA, one strand shown
# ELF1, sequence (P32519 whole entry): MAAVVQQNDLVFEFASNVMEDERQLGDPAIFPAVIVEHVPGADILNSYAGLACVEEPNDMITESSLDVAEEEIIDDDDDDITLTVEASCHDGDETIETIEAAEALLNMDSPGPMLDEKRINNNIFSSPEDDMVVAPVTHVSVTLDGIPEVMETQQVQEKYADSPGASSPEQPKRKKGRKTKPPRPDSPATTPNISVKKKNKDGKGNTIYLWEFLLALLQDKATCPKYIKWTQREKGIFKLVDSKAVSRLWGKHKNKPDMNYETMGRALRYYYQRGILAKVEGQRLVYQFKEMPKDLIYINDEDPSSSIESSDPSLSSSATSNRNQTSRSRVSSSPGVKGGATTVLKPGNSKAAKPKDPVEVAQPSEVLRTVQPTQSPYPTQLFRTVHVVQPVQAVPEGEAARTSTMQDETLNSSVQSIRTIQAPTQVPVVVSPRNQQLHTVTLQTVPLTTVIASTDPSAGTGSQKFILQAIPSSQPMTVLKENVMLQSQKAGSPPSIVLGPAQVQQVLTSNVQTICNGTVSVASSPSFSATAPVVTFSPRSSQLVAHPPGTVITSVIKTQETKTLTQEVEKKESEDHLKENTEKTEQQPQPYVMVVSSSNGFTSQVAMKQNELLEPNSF
# Method in brief: as §1
# EHF = biological target: T5, EHF (Homo sapiens, UniProt Q9NZC4 1-300); details: protein: recombinant; tags: N-terminal GST; dsDNA, one strand shown
# T5 sequence: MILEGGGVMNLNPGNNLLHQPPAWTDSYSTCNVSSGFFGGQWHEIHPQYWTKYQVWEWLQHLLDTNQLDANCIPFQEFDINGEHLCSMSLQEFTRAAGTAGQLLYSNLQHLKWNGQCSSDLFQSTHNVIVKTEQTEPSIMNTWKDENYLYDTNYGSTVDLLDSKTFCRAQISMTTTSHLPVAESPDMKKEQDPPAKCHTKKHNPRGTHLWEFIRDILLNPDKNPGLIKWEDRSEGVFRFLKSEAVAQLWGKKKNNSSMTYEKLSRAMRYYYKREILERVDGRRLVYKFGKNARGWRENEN
# Method in brief: as §1
# SPI1 = SPI1 (Homo sapiens, UniProt P17947 1-270); details: protein: recombinant; tags: N-terminal GST; dsDNA, one strand shown
# Method in brief: as §1
# SPIB = SPIB (Homo sapiens, UniProt Q01892 1-262); details: protein: recombinant; tags: N-terminal GST; dsDNA, one strand shown
# SPIB, sequence (Q01892 whole entry): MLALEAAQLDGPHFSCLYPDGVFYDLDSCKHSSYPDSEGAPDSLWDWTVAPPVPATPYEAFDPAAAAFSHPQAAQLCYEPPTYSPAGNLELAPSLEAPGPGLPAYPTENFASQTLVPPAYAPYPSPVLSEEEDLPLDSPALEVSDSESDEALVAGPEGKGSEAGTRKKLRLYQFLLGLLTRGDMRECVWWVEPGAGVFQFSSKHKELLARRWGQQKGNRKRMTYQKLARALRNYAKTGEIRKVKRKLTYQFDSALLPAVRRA
# Method in brief: as §1
# ELK3 = biological target: T6, ELK3 (Homo sapiens, UniProt P41970 1-407); details: protein: recombinant; tags: N-terminal GST; dsDNA, one strand shown
# T6 sequence: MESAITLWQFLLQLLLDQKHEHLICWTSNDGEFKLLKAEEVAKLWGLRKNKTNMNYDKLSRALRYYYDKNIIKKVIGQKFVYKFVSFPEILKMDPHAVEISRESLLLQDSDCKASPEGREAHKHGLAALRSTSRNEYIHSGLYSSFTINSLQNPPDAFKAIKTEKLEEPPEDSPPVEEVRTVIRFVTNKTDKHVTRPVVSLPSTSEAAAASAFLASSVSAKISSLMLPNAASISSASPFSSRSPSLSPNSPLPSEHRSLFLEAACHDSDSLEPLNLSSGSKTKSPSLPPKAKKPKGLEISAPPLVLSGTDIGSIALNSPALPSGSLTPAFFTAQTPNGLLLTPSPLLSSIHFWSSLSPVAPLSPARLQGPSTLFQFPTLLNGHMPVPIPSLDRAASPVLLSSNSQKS
# Method in brief: as §1
# FEV = biological target: T7, FEV (Homo sapiens, UniProt Q99581 1-238); details: protein: recombinant; tags: N-terminal GST; dsDNA, one strand shown
# T7 sequence: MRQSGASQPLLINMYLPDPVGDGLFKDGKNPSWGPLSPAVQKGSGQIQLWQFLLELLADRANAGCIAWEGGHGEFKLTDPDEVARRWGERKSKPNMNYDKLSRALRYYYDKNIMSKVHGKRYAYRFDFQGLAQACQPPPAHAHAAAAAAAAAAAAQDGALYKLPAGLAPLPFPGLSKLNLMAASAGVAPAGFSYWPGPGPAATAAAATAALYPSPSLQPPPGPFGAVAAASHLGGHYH
# Method in brief: as §1
# ETV5 = ETV5 (Homo sapiens, UniProt P41161 1-510); details: protein: recombinant; tags: N-terminal GST; dsDNA, one strand shown
# ETV5, sequence (P41161 whole entry): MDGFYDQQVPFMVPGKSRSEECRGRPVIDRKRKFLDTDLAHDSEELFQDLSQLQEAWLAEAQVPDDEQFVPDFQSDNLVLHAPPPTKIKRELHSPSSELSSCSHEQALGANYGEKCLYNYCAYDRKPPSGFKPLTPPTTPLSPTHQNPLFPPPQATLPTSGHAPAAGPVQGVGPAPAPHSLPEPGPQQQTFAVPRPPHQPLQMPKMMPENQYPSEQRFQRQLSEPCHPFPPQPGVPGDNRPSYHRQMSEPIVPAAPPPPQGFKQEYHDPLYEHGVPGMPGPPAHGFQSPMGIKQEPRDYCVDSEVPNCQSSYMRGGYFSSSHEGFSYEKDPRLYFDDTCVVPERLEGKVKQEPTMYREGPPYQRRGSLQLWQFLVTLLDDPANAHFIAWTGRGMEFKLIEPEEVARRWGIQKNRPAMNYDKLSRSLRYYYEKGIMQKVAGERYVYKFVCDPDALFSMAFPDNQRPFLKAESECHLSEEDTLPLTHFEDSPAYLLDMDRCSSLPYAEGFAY
# Method in brief: as §1
# HSF1 = HSF1 (Homo sapiens, UniProt Q00613 1-529); details: protein: recombinant; tags: N-terminal GST; chain copies: 3; dsDNA, one strand shown
# HSF1, sequence (Q00613 whole entry): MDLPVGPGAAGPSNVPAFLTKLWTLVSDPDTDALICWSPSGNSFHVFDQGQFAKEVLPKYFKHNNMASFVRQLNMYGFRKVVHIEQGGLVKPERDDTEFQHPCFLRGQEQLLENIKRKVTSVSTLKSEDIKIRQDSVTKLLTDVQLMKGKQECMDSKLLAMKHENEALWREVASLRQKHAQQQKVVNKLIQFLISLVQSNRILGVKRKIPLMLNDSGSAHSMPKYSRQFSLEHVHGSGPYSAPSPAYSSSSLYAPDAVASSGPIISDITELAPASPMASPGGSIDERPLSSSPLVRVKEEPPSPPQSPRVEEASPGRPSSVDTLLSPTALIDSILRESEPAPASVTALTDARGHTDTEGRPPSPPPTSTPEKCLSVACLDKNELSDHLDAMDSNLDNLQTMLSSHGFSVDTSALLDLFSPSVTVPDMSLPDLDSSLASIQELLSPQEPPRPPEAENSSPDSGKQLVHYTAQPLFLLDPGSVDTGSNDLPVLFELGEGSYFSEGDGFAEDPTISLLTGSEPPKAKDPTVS
# Method in brief: as §1
# SPIC = biological target: T8, SPIC (Homo sapiens, UniProt Q8N5J4 1-248); details: protein: recombinant; tags: N-terminal GST; dsDNA, one strand shown
# T8 sequence: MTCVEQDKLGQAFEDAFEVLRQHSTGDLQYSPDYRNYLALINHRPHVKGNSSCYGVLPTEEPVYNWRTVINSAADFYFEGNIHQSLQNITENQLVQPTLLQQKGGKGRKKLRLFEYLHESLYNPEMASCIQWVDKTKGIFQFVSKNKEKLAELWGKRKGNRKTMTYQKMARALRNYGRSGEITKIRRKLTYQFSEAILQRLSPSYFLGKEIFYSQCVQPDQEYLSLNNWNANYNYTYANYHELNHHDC
# Method in brief: as §1
# ELF4 = ELF4 (Homo sapiens, UniProt Q99607 1-663); details: protein: recombinant; tags: N-terminal GST; dsDNA, one strand shown
# ELF4, sequence (Q99607 whole entry): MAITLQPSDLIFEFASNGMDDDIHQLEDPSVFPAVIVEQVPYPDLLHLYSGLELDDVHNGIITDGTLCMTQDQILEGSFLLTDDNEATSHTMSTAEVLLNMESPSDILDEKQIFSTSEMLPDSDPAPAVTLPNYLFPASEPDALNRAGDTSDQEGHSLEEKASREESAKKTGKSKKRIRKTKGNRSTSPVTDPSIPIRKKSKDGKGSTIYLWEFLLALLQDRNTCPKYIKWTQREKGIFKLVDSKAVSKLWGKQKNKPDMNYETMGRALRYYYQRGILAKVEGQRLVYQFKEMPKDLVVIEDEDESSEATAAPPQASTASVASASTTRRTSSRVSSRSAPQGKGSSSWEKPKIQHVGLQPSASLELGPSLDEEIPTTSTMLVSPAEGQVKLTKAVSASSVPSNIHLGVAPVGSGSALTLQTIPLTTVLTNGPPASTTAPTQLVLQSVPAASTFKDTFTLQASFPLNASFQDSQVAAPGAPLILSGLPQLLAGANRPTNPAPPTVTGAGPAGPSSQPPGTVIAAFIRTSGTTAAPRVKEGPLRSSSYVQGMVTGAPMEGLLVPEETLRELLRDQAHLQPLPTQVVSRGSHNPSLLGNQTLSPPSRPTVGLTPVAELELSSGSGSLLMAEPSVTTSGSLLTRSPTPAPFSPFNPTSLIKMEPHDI
# Method in brief: as §1
# ELK4 = biological target: T9, ELK4 (Homo sapiens, UniProt P28324-2 1-405); details: protein: recombinant; tags: N-terminal GST; dsDNA, one strand shown
# T9 sequence: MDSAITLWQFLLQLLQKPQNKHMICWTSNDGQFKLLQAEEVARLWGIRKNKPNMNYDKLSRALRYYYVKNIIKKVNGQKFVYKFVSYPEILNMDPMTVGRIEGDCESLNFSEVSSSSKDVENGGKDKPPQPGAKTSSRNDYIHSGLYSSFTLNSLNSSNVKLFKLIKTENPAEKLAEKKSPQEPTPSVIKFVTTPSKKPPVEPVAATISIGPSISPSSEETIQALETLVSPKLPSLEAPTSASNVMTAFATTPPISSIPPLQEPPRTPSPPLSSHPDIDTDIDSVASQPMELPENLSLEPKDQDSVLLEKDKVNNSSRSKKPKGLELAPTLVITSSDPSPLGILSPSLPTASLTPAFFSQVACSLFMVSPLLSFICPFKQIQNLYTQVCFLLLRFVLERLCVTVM
# Method in brief: as §1
# ETV2 = biological target: T10, ETV2 (Homo sapiens, UniProt O00321 1-342); details: protein: recombinant; tags: N-terminal GST; dsDNA, one strand shown
# T10 sequence: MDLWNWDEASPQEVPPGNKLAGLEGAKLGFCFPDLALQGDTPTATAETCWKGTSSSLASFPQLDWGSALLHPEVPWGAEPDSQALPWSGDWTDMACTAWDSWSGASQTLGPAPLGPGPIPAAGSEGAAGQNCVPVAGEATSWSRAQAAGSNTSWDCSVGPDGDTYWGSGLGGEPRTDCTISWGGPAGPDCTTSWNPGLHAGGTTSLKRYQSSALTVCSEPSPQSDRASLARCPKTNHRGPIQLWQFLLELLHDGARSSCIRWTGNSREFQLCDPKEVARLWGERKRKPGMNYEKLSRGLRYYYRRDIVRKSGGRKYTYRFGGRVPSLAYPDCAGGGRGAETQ
# Method in brief: as §1
# ELF3 = biological target: T11, ELF3 (Homo sapiens, UniProt P78545 1-371); details: protein: recombinant; tags: N-terminal GST; dsDNA, one strand shown
# T11 sequence: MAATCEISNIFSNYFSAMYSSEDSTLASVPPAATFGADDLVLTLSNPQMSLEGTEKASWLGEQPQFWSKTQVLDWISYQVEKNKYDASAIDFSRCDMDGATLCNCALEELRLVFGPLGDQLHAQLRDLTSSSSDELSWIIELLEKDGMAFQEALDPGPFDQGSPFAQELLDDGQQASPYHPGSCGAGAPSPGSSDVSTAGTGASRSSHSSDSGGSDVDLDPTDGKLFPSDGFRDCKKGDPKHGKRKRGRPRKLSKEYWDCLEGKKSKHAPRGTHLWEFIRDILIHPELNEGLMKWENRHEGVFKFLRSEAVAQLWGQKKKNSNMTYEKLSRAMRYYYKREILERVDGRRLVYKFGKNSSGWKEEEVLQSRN
# Method in brief: as §1
# CRX = CRX (Homo sapiens, UniProt O43186 1-299); details: protein: recombinant; tags: N-terminal GST; dsDNA, one strand shown
# CRX, sequence (O43186 whole entry): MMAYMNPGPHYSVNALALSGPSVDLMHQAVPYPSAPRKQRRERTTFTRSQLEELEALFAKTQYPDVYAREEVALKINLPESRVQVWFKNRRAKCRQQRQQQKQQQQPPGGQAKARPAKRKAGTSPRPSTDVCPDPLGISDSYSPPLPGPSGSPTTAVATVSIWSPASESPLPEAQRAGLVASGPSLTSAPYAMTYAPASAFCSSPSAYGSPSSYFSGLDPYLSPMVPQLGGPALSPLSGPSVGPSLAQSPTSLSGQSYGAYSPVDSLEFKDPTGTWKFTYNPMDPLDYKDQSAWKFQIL
# Method in brief: as §1
# ETV1 = ETV1 (Homo sapiens, UniProt P50549 1-477); details: protein: recombinant; tags: N-terminal GST; dsDNA, one strand shown
# ETV1, sequence (P50549 whole entry): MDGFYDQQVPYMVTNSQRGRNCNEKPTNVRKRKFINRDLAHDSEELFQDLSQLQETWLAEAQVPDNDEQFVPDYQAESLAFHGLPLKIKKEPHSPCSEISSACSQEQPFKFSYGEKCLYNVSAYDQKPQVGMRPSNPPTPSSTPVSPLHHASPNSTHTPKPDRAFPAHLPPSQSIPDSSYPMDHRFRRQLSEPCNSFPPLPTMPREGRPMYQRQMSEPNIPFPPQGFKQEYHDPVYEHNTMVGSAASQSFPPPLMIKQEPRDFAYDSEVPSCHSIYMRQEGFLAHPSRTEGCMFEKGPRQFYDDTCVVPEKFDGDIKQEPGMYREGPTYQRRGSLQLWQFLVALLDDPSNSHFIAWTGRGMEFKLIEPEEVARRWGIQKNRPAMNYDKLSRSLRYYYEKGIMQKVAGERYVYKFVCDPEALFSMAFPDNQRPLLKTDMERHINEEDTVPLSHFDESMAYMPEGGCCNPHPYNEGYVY
# Method in brief: as §1
sequence,measurement,setting,value
TAAACT,binding signal,FLI1,"1.13 fold enrichment (6-mer frequency, TF over GST control)"
same,binding signal,ELK1,"1.24 fold enrichment (6-mer frequency, TF over GST control)"
same,binding signal,GABPA,"1.19 fold enrichment (6-mer frequency, TF over GST control)"
same,binding signal,ERG,"1.14 fold enrichment (6-mer frequency, TF over GST control)"
same,binding signal,ELF1,"1.13 fold enrichment (6-mer frequency, TF over GST control)"
same,binding signal,EHF,"1.15 fold enrichment (6-mer frequency, TF over GST control)"
same,binding signal,SPI1,"1.15 fold enrichment (6-mer frequency, TF over GST control)"
same,binding signal,SPIB,"1.23 fold enrichment (6-mer frequency, TF over GST control)"
same,binding signal,ELK3,"1.27 fold enrichment (6-mer frequency, TF over GST control)"
same,binding signal,FEV,"1.11 fold enrichment (6-mer frequency, TF over GST control)"
same,binding signal,ETV5,"1.23 fold enrichment (6-mer frequency, TF over GST control)"
same,binding signal,HSF1,"1.3 fold enrichment (6-mer frequency, TF over GST control)"
same,binding signal,SPIC,"1.12 fold enrichment (6-mer frequency, TF over GST control)"
same,binding signal,ELF4,"1.23 fold enrichment (6-mer frequency, TF over GST control)"
same,binding signal,ELK4,"1.11 fold enrichment (6-mer frequency, TF over GST control)"
same,binding signal,ETV2,"1.27 fold enrichment (6-mer frequency, TF over GST control)"
same,binding signal,ELF3,"1.04 fold enrichment (6-mer frequency, TF over GST control)"
same,binding signal,CRX,"1.72 fold enrichment (6-mer frequency, TF over GST control)"
same,binding signal,ETV1,"1.2 fold enrichment (6-mer frequency, TF over GST control)"
